The results in this text go back to PMC7862700, “An all-to-all approach to the identification of sequence-specific readers for epigenetic DNA modifications on cytosine”.

Experiment in all cases: DAPPL (digital affinity profiling via proximity ligation, sequencing); 10 mM Tris-HCl pH 7.5, 50 mM NaCl, 1 mM DTT, 4% glycerol, room temperature, 30 min; GST-TFs on glutathione beads, 16-mer random dsDNA library, 0.1% formaldehyde crosslink after washing; high values mean tight binding
Assay [1] deals with T1, FEV (Homo sapiens, UniProt Q99581 1-238).
T1 sequence: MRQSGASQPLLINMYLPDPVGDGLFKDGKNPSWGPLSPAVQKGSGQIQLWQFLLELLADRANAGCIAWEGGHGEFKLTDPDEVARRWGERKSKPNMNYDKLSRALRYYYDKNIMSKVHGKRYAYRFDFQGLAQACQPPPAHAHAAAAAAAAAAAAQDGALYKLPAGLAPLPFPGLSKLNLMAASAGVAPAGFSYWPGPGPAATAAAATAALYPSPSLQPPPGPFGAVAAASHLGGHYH
To be noted: protein: recombinant; tags: N-terminal GST; dsDNA, one strand shown. In short, it runs like this:
(§1)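 After expression in yeast as GST fusions, human transcription factors were bound to glutathione beads, DNA-barcoded and mixed with a tag-only sample. The pools were incubated with 200 nmole of a 16-mer random double-stranded DNA library in Tris/NaCl/DTT/glycerol buffer (30 min, room temperature), washed and crosslinked with 0.1% formaldehyde. Proximity ligation with BsaI/T4 ligase ran for 1 h at 37 °C, before PCR amplification and sequencing on an Illumina NextSeq500. Binding signal is a hexamer's read frequency for a factor divided by its frequency for the tag-only sample.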

In assay [2] the target is ETV5 (Homo sapiens, UniProt P41161 1-510). Particulars: protein: recombinant; tags: N-terminal GST; dsDNA, one strand shown. In short, it runs like this: as §1
The target of assay [3] is HSF1 (Homo sapiens, UniProt Q00613 1-529). To be noted: protein: recombinant; tags: N-terminal GST; chain copies: 3; dsDNA, one strand shown. The procedure, abridged: as §1
Assay [4] addresses T2, SPIC (Homo sapiens, UniProt Q8N5J4 1-248).
T2 sequence: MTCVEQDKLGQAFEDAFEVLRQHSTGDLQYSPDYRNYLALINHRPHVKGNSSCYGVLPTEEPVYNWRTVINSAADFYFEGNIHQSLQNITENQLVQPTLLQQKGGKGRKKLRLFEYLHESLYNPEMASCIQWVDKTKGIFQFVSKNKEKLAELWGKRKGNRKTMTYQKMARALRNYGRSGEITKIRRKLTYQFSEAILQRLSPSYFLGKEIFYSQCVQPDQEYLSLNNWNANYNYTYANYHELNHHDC
To be noted: protein: recombinant; tags: N-terminal GST; dsDNA, one strand shown. In short, it runs like this: as §1

The target of assay [5] is ELF4 (Homo sapiens, UniProt Q99607 1-663). To be noted: protein: recombinant; tags: N-terminal GST; dsDNA, one strand shown. In short, it runs like this: as §1
In assay [6] the target is T3, ELK4 (Homo sapiens, UniProt P28324-2 1-405).
T3 sequence: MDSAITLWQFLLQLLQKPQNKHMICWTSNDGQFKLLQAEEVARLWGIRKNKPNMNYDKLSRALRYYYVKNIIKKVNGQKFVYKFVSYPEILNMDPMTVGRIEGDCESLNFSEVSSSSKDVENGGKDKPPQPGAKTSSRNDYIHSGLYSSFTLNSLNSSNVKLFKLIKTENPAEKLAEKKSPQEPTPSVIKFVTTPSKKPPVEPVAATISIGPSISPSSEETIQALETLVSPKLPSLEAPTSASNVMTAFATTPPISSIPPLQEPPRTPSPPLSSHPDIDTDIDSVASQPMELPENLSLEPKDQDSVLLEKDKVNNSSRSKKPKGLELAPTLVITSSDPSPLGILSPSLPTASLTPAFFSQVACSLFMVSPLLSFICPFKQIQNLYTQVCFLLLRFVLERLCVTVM
To be noted: protein: recombinant; tags: N-terminal GST; dsDNA, one strand shown. In short, it runs like this: as §1

Assay [7] deals with T4, ETV2 (Homo sapiens, UniProt O00321 1-342).
T4 sequence: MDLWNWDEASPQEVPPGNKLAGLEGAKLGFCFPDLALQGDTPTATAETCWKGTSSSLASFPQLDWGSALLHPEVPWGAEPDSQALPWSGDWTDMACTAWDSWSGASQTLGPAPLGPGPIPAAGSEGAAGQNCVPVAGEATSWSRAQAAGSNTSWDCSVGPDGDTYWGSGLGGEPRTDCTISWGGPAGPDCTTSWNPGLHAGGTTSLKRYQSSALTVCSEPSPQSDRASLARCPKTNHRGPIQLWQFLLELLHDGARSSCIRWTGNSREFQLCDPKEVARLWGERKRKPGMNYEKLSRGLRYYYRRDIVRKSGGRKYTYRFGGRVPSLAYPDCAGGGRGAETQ
Particulars: protein: recombinant; tags: N-terminal GST; dsDNA, one strand shown. The procedure, abridged: as §1

Assay [8] deals with T5, ELF3 (Homo sapiens, UniProt P78545 1-371).
T5 sequence: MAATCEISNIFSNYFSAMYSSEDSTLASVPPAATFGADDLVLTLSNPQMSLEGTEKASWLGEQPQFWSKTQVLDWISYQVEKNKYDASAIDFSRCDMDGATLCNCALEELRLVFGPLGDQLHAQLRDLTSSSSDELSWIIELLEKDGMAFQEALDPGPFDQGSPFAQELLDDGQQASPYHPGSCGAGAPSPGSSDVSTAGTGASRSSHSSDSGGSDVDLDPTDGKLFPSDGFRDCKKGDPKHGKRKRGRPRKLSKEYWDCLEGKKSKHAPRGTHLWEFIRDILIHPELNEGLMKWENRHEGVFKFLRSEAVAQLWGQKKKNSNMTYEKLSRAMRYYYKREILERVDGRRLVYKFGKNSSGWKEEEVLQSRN
Particulars: protein: recombinant; tags: N-terminal GST; dsDNA, one strand shown. The procedure, abridged: as §1

In assay [9] the target is CRX (Homo sapiens, UniProt O43186 1-299). Particulars: protein: recombinant; tags: N-terminal GST; dsDNA, one strand shown. In short, it runs like this: as §1
For assay [10], the target named is ETV1 (Homo sapiens, UniProt P50549 1-477). Particulars: protein: recombinant; tags: N-terminal GST; dsDNA, one strand shown. In short, it runs like this: as §1
The target of assay [11] is T6, ERF (Homo sapiens, UniProt P50548 1-548).
T6 sequence: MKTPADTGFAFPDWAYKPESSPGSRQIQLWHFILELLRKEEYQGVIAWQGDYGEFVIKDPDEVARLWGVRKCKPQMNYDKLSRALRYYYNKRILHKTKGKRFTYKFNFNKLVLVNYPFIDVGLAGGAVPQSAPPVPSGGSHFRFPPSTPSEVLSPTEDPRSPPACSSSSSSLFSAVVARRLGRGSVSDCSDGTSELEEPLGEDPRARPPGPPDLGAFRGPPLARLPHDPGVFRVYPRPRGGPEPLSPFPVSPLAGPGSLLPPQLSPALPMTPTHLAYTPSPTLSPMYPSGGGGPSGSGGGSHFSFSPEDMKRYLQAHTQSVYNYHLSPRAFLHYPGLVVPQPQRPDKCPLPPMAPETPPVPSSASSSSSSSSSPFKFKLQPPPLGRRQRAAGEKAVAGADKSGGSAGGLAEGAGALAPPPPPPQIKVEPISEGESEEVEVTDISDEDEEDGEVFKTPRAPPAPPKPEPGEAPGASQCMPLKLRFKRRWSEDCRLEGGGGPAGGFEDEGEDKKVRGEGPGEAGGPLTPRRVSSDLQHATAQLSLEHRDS
Particulars: protein: recombinant; tags: N-terminal GST; dsDNA, one strand shown. In short, it runs like this:
as §1

Assay [12] concerns the target T7, ETV3L (Homo sapiens, UniProt Q6ZN32 1-361).
T7 sequence: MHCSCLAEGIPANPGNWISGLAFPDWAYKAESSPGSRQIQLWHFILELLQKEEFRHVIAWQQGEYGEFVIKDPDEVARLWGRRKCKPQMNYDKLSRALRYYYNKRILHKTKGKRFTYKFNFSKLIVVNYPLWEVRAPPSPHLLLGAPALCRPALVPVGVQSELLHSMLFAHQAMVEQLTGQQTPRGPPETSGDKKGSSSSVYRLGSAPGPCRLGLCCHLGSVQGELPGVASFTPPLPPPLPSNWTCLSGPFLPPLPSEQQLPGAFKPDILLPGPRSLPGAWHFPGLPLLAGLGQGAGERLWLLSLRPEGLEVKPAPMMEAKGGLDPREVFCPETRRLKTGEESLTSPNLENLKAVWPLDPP
Particulars: protein: recombinant; tags: N-terminal GST; dsDNA, one strand shown. In short, it runs like this: as §1

In assay [13] the target is T8, ETS2 (Homo sapiens, UniProt P15036 1-469).
T8 sequence: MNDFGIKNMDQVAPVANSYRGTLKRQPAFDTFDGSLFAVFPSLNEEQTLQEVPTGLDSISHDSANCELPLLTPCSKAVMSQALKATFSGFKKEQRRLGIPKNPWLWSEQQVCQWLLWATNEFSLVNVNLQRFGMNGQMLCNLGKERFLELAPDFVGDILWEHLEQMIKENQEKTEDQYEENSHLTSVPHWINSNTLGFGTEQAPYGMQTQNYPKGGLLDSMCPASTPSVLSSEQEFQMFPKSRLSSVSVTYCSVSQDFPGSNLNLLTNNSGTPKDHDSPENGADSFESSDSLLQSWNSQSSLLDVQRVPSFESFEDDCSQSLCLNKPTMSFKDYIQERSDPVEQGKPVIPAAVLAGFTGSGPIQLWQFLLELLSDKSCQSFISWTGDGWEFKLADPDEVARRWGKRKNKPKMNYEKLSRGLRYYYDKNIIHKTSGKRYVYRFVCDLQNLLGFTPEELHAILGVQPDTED
To be noted: protein: recombinant; tags: N-terminal GST; dsDNA, one strand shown. The procedure, abridged: as §1

In assay [14] the target is T9, SPDEF (Homo sapiens, UniProt O95238 1-335).
T9 sequence: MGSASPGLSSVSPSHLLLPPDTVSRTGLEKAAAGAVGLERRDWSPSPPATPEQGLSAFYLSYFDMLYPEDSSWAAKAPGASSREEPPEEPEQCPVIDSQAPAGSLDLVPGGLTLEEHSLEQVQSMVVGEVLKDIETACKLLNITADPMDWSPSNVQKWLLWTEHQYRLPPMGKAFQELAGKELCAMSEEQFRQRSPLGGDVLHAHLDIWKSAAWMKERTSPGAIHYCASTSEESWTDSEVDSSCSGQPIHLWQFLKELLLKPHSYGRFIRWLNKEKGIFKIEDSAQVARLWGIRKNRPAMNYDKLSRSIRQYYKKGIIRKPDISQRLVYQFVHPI
Particulars: protein: recombinant; tags: N-terminal GST; dsDNA, one strand shown. The procedure, abridged:
as §1

In assay [15] the target is T10, ETV7 (Homo sapiens, UniProt Q9Y603 1-341).
T10 sequence: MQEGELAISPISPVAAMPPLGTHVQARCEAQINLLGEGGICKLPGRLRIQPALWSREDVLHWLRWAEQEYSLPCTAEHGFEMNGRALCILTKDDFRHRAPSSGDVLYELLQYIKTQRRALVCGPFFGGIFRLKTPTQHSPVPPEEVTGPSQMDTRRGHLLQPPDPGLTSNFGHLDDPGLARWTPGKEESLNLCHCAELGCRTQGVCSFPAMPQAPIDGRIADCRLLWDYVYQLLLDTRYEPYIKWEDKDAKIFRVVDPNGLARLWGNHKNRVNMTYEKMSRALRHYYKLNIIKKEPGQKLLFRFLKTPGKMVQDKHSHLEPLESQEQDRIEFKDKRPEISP
To be noted: protein: recombinant; tags: N-terminal GST; dsDNA, one strand shown. The procedure, abridged:
as §1

In assay [16] the target is T11, ELF5 (Homo sapiens, UniProt Q9UKW6-2 1-255).
T11 sequence: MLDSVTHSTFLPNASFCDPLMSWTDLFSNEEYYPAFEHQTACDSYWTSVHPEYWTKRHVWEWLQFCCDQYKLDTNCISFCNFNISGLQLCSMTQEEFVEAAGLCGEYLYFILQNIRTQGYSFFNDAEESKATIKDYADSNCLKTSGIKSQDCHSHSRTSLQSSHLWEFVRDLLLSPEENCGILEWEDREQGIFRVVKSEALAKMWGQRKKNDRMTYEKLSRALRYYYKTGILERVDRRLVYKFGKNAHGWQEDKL
To be noted: protein: recombinant; tags: N-terminal GST; dsDNA, one strand shown. In short, it runs like this:
as §1

The target in assay [17] is T12, ETV3 (Homo sapiens, UniProt P41162-2 1-143).
T12 sequence: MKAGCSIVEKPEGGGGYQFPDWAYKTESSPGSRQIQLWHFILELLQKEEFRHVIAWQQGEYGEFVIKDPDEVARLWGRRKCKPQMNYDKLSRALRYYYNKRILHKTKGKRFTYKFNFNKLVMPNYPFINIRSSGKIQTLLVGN
To be noted: protein: recombinant; tags: N-terminal GST; dsDNA, one strand shown. The procedure, abridged:
as §1

Assay [18] addresses ETV6 (Homo sapiens, UniProt P41212 1-452). Particulars: protein: recombinant; tags: N-terminal GST; dsDNA, one strand shown. In short, it runs like this:
as §1

Sequence of ETV6 (P41212 whole entry): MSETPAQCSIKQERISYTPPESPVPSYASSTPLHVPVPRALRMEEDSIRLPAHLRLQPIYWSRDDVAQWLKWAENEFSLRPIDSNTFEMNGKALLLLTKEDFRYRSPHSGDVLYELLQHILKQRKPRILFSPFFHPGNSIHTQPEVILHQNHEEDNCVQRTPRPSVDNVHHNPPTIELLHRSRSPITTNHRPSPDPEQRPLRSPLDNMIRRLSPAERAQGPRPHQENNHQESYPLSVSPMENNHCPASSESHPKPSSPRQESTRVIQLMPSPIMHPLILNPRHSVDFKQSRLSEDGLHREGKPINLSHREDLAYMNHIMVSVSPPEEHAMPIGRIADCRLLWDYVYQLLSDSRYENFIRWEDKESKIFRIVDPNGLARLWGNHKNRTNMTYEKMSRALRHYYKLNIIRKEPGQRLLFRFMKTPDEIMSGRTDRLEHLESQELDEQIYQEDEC
Sequence of ELF4 (Q99607 whole entry): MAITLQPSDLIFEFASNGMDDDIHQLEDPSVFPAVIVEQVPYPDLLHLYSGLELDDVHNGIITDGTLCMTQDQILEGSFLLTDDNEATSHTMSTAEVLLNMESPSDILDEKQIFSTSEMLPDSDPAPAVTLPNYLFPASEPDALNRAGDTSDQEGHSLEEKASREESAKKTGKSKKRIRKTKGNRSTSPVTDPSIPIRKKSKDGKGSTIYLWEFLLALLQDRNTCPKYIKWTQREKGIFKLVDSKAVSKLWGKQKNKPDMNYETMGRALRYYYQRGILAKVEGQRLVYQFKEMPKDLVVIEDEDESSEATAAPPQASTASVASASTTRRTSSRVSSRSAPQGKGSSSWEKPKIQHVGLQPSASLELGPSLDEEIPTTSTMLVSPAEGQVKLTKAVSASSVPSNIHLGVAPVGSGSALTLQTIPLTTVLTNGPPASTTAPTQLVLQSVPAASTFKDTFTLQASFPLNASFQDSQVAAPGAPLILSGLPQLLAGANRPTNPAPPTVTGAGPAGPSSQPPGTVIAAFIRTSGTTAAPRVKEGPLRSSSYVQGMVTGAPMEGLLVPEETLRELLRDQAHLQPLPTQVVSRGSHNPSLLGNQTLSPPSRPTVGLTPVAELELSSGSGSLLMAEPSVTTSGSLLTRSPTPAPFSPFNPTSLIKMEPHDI
Sequence of ETV5 (P41161 whole entry): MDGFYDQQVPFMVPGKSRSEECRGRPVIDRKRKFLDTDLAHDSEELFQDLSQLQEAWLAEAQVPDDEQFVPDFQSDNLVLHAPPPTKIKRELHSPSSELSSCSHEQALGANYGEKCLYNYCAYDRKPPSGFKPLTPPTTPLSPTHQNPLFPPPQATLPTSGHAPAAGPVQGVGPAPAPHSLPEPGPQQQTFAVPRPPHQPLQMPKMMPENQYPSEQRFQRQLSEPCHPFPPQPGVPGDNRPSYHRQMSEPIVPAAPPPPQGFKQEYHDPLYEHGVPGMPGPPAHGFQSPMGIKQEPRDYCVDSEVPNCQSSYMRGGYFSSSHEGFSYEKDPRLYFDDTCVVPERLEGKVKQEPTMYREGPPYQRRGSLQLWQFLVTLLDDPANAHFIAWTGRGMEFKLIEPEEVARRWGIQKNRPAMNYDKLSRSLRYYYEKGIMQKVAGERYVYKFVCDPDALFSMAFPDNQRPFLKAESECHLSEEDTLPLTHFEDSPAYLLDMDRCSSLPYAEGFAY
Sequence of CRX (O43186 whole entry): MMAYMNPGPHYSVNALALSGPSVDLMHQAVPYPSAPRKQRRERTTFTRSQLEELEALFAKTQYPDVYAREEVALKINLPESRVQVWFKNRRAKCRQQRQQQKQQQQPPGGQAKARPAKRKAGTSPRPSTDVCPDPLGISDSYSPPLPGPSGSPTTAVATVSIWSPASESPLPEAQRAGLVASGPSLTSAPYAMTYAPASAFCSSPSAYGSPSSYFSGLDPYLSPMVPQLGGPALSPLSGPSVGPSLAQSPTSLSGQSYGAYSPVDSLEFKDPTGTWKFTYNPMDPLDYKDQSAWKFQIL
Sequence of ETV1 (P50549 whole entry): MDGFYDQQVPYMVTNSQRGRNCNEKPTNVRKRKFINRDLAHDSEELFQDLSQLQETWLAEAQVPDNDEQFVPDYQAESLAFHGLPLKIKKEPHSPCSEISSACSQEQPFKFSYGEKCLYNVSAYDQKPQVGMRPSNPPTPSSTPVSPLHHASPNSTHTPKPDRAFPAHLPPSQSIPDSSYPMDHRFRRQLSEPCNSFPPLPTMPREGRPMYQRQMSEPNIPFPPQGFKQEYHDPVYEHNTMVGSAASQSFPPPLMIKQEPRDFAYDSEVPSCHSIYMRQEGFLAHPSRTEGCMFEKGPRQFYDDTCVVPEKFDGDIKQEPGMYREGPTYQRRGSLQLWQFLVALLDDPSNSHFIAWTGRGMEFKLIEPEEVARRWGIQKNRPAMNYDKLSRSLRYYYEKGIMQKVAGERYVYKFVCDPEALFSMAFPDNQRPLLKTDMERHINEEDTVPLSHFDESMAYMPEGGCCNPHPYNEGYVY
Sequence of HSF1 (Q00613 whole entry): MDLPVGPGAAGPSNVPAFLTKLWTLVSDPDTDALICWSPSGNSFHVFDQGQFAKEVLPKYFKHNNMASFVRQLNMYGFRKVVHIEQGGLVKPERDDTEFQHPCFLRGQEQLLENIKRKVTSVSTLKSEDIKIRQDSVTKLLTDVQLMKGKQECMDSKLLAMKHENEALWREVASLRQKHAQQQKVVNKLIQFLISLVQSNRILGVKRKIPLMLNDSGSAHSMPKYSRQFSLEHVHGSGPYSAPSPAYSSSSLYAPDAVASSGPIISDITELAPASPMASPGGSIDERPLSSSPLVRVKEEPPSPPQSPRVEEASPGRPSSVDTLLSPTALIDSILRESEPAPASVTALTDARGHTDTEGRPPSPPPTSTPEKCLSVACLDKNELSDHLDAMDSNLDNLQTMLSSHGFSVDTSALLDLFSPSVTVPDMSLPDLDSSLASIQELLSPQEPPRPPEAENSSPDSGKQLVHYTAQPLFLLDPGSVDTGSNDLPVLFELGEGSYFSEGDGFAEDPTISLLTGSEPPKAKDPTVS

Turning to CGACAA, the binding signal in assay [1] is 1.3 fold enrichment (6-mer frequency, TF over GST control); in assay [2], 1.24 fold enrichment (6-mer frequency, TF over GST control); in assay [3] it was 1.12 fold enrichment (6-mer frequency, TF over GST control); in assay [4] it was 1.15 fold enrichment (6-mer frequency, TF over GST control); in [5] it was 1.18 fold enrichment (6-mer frequency, TF over GST control); in assay [6] it was 1.13 fold enrichment (6-mer frequency, TF over GST control). The binding signal in [7] was 1.08 fold enrichment (6-mer frequency, TF over GST control); in assay [8], 1.17 fold enrichment (6-mer frequency, TF over GST control); in assay [9], 1.03 fold enrichment (6-mer frequency, TF over GST control); in assay [10], 1.18 fold enrichment (6-mer frequency, TF over GST control); in [11] it was 1.18 fold enrichment (6-mer frequency, TF over GST control); in assay [12], 1.24 fold enrichment (6-mer frequency, TF over GST control). Also, the binding signal is 1.16 fold enrichment (6-mer frequency, TF over GST control) in assay [13]; 1.27 fold enrichment (6-mer frequency, TF over GST control) in [14]; 1.12 fold enrichment (6-mer frequency, TF over GST control) in assay [15]; 1.14 fold enrichment (6-mer frequency, TF over GST control) in [16]; 1.15 fold enrichment (6-mer frequency, TF over GST control) in assay [17]; 1.31 fold enrichment (6-mer frequency, TF over GST control) in assay [18].
